According to PubChem BioAssay (EPA / NIEHS):
“And” between values parts separate entries of the source, which are not always exact repeats. Equal entries are not always repeated. A structure can be active in one record and inactive in another. The source made the active and inactive calls. How the source made its calls: active means hit-call score of the fitted dose curve at least 0.9, where 1 is the maximum; inactive means score below 0.9.

Experiments:
[1] = APR_HepG2_P-H2AX_72hr: Apredica 72-hour HepG2 Assay for H2AX Phosphorylation (AID 2282916); settings: imaging, actives raise or lower the signal;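 further: phospho-histone H2A.x immunostain intensity per cell marking DNA damage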
How it was run: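 Human hepatoma HepG2 cells are dosed across ten concentrations (0.39 to 200 uM, 0.5% v/v DMSO) and incubated 72 hr. Phospho-histone H2A.x is then detected by antibody staining alongside c-Jun and Hoechst, and quantified by automated fluorescence imaging.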

[2] = APR_HepG2_MitoMembPot_72hr: Apredica 72-hour HepG2 Assay for Mitochondrial Membrane Potential (AID 2282917); settings: imaging, actives raise or lower the signal
How it was run: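 Membrane potential read by MitoTracker Red CMXRos (250 nM, 30 min, pre-fixation) fluorescence imaging of HepG2 after 72 hr exposure. Ten concentrations, 0.39–200 uM, duplicate wells, 0.5% DMSO; fitted in both directions against DMSO baseline.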

[3] = APR_HepG2_MitoticArrest_72hr: Apredica 72-hour HepG2 Assay for Mitotic Arrest (AID 2282918); settings: high-content imaging, actives raise or lower the signal
How it was run: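 Read-out is phospho-histone H3 immunofluorescence with Hoechst nuclear segmentation, imaged at 20x. Human HepG2 liver cells received ten concentrations (0.39–200 uM, final DMSO 0.5% v/v) for 72 hr before fixation. Gain or loss of signal was fitted relative to DMSO.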

[4] = APR_HepG2_MicrotubuleCSK_72hr: Apredica 72-hour HepG2 Assay for Microtubule CSK Stabilty (AID 2282919); settings: HepG2 microtubule cytoskeleton, high-content imaging, actives raise or lower the signal
How it was run: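 High-content imaging of alpha-tubulin staining in fixed HepG2 cells after 72 hr treatment with ten concentrations from 0.39 to 200 uM (0.5% DMSO). Fitting was bidirectional against DMSO; taxol served as positive control.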

[5] = APR_HepG2_P-H2AX_24hr: Apredica 24-hour HepG2 Assay for H2AX Phosphorylation (AID 2282920); settings: high-content imaging, actives raise or lower the signal
How it was run: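 HepG2, 24 hr, cpd 0.39–200 uM (10 conc, duplicate), DMSO 0.5% v/v final. Fix 3.7% formaldehyde, Triton X-100 permeabilize, anti-phospho-H2A.x 1:200 + Hoechst 2 ug/mL. Imaged, bidirectional fit vs DMSO.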

[6] = APR_HepG2_StressKinase_72hr: Apredica 72-hour HepG2 Assay for Stress Kinase (AID 2282921); settings: HepG2 stress kinase (phospho-c-Jun) imaging, actives raise or lower the signal
How it was run: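 After a 72 h compound treatment spanning 0.39 to 200 uM, formaldehyde-fixed cells are labelled for phosphorylated c-Jun and nuclei, imaged by automated fluorescence microscopy, and activity is fitted in both directions relative to DMSO controls.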

[7] = APR_HepG2_StressKinase_24hr: Apredica 24-hour HepG2 Assay for Stress Kinase (AID 2282922); settings: HepG2 stress kinase (phospho-c-Jun) imaging, actives raise or lower the signal
How it was run: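 High-content imaging of phospho-c-Jun immunofluorescence in fixed, permeabilized HepG2 cells after 24 h dosing. Ten concentrations, 0.39 to 200 uM, run in duplicate at 0.5% v/v DMSO; gain or loss of signal versus DMSO.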

[8] = APR_HepG2_p53Act_72hr: Apredica 72-hour HepG2 Assay for p53 Activation (AID 2282923); settings: high-content imaging, actives raise or lower the signal;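 further: average cellular p53 protein immunofluorescence intensity in HepG2 cells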
How it was run: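 Imaging-based endpoint: after 72 hr compound exposure (up to 200 uM, 0.5% DMSO), fixed and permeabilized monolayers were labelled with anti-p53 antibody and imaged; signal change in either direction was fitted relative to DMSO controls.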

[9] = APR_HepG2_MitoMass_72hr: Apredica 72-hour HepG2 Assay for Mitochondrial Mass (AID 2282924); settings: high-content imaging, actives raise or lower the signal;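 further: MitoTracker Red CMXRos stain intensity per cell imaged as mitochondrial mass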
How it was run: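 Readout is imaged MitoTracker Red (250 nM, 30 min, pre-fixation) signal, fitted bidirectionally against DMSO baseline. Human HepG2 liver cells received compound 0.39–200 uM in duplicate for 72 hr, final DMSO 0.5%.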

[10] = APR_HepG2_NuclearSize_72hr: Apredica 72-hour HepG2 Assay for Nuclear Size (AID 2282925); settings: high-content imaging, actives raise or lower the signal
How it was run: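 Nuclear size was read by high-content imaging of Hoechst 33342 stain after formaldehyde fixation. Compounds ran 72 h on HepG2 at 0.39 to 200 uM, with final DMSO 0.5% v/v. Curves fitted both directions relative to DMSO control.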

[11] = ATG_CRE_CIS: Attagene CIS-FACTORIAL HepG2 Assay for human cAMP Responsive Element (CRE) binding protein 3 (AID 2282926); settings: HepG2 CRE cis-reporter, Attagene multiplexed mRNA; actives raise or lower the signal
How it was run: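 Assay format: transient reporter transfection of HepG2, 24 h treatment, total RNA isolation with DNase I step. Reporter abundance read by fluorescence after PCR and capillary separation; DMSO-normalised gain or loss fitting.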

[12] = molecular target: CCAAT/enhancer-binding protein beta (Homo sapiens) (UniProt P17676); assay: ATG_C_EBP_CIS: Attagene CIS-FACTORIAL HepG2 Assay for human CCAAT/Enhancer Binding Protein (C/EBP) beta (AID 2282927); settings: HepG2 Attagene cis-factorial transcription factor reporter; actives raise or lower the signal
How it was run: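 Endogenous transcription factor activity in human liver HepG2 cells is inferred from induction of a CEBPB-linked reporter mRNA. Exposure lasts 24 h; activity is fitted in both directions relative to DMSO.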

[13] = ATG_CMV_CIS: Attagene CIS-FACTORIAL HepG2 Assay for human CMV (Internal Marker) (AID 2282928); settings: HepG2 CMV promoter reporter, transcription factor profiling; actives raise or lower the signal;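 further: endpoint acts as a background internal control marker rather than a target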
How it was run: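 Bidirectional fits against DMSO are applied to reporter mRNA, read by RT-PCR with capillary electrophoresis, from HepG2 cells exposed 24 h. The endpoint serves as an internal CMV background marker within the cis-factorial reporter panel.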

[14] = molecular target: Aryl hydrocarbon receptor (Homo sapiens) (UniProt P35869); assay: ATG_Ahr_CIS: Attagene CIS-FACTORIAL HepG2 Assay for human Aryl Hydrocarbon Receptor (Ahr) (AID 2282930); settings: HepG2 AhR cis-factorial reporter transcription; actives raise or lower the signal
How it was run: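 Transient MRTU transfection of HepG2 → 24 h compound exposure → total RNA, oligo(dT) RT → PCR, 6-FAM extension, HpaI cut → CE fluorescence. DMSO = baseline; bidirectional curve fit.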

[15] = ATG_AP_1_CIS: Attagene CIS-FACTORIAL HepG2 Assay for human Activator Protein 1 (AP-1) (AID 2282931); settings: HepG2 Attagene cis-factorial AP-1 reporter mRNA; actives raise or lower the signal
How it was run: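 Multiplexed HepG2 reporter assay, 24 h dosing. mRNA induction detected by RT-PCR plus capillary electrophoresis. Activity fitted in both directions against DMSO.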

[16] = ATG_AP_2_CIS: Attagene CIS-FACTORIAL HepG2 Assay for human Activator Protein 2 (AP-2) (AID 2282932); settings: HepG2 AP-2 cis-reporter, Attagene transcription factor profiling; actives raise or lower the signal
How it was run: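 Endogenous transcription factor activity is reported through transfected multiplex reporter constructs in HepG2, after 24 h of compound exposure. Transcripts were quantified by RT-PCR and capillary electrophoresis of fluorescent fragments. Bidirectional fit against DMSO.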

[17] = ATG_BRE_CIS: Attagene CIS-FACTORIAL HepG2 Assay for human Bone Morphogenetic Protein (BMP) Response Element (BRE) (AID 2282933); settings: HepG2 BMP response element reporter, Attagene transcription factor profiling; actives raise or lower the signal
How it was run: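 Fluorescence-labelled reporter cDNA fragments, separated by capillary electrophoresis, gave the signal for this component of a 52-readout multiplex. HepG2 cells were transfected, exposed to chemicals for 24 h, and compared with DMSO using bidirectional fitting.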

[18] = molecular target: Retinoic acid receptor alpha (Homo sapiens) (UniProt P10276); assay: ATG_DR5_RAR_CIS: Attagene CIS-FACTORIAL HepG2 Assay for human Retinoic Acid Receptor Alpha (RARE), DR5 submotif (AID 2282934); settings: HepG2 Attagene cis-factorial RARE DR5 reporter, mRNA; actives raise or lower the signal;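 on AC50: reporter responds to endogenous RAR alpha beta and gamma in HepG2 not RARA alone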
How it was run: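 Transient MRTU transfection of HepG2; 24 h compound treatment; TriZol RNA, oligo(dT) RT, PCR, FAM labelling, capillary electrophoresis. Bidirectional fit vs DMSO. Endogenous TF activity at DR5 RARE.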

[19] = ATG_DR4_LXR_CIS: Attagene CIS-FACTORIAL HepG2 Assay for human Liver X Receptor (LXR), DR4 submotif (AID 2282929); settings: HepG2 Attagene DR4 cis-reporter, mRNA transcription; actives raise or lower the signal
How it was run: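 Fluorescence intensity of labelled reporter cDNA fragments, separated by capillary electrophoresis, gives the signal. HepG2 cells bearing cis-regulated reporter constructs were treated 24 h; activity fitted bidirectionally relative to DMSO negative control.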

Measured: AC50

Sequence of Aryl hydrocarbon receptor (Homo sapiens) (P35869 whole entry, looked up): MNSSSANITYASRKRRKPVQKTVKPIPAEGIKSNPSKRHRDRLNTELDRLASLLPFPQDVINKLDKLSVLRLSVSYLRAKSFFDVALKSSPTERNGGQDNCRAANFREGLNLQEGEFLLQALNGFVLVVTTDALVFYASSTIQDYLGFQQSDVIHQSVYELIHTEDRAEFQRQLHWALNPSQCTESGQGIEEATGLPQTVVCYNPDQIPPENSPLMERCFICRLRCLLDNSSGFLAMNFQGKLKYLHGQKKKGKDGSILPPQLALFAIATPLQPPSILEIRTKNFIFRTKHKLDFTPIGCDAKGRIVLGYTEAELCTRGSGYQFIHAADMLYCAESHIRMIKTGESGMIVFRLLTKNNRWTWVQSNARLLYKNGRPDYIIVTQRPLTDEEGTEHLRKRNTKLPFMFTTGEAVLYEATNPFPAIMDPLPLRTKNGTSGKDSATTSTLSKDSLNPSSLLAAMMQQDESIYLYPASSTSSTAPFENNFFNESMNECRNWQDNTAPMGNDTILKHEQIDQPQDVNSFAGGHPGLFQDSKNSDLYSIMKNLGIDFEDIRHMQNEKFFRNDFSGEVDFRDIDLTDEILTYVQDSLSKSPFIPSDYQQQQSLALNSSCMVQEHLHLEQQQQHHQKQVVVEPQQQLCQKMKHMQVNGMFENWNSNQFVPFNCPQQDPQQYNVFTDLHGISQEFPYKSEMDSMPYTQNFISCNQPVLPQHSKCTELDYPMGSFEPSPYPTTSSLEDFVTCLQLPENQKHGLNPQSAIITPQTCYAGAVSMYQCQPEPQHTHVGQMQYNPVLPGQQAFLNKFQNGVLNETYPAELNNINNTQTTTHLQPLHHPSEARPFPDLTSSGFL
Sequence of CCAAT/enhancer-binding protein beta (Homo sapiens) (P17676 whole entry, looked up): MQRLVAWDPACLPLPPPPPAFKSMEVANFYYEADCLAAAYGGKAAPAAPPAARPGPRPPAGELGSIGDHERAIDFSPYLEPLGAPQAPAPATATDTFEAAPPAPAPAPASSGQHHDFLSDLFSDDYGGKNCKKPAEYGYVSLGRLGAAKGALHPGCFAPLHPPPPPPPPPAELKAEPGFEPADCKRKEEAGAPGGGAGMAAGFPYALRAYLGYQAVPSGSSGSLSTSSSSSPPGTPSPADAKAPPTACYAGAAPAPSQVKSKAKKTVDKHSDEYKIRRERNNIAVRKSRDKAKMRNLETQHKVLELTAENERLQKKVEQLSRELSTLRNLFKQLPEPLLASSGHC
Sequence of Retinoic acid receptor alpha (Homo sapiens) (P10276 whole entry, looked up): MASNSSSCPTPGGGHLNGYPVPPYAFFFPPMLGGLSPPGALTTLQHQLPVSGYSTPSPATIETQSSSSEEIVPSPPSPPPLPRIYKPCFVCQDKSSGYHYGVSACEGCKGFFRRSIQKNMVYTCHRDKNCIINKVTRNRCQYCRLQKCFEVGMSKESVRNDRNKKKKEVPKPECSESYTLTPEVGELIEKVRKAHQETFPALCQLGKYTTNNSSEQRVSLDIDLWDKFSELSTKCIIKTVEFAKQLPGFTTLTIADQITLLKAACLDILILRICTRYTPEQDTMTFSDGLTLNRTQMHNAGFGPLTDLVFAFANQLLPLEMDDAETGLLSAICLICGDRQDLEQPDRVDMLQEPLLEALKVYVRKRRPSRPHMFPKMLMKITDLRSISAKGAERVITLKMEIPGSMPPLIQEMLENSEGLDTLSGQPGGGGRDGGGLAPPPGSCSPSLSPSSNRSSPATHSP

CCCCC(CC)COC(=O)CCCCC(=O)OCc1ccccc1 (stereo not given)
not listed: [19]
inactive: all other assays above

CCCCC[C@H](O)CC(=O)CCc1ccc(O)c(OC)c1
active: [16] 79.2 µM
not listed: [10] | [15]
inactive: all other assays above

CC[C@H](C)[C@@H](C(=O)O)n1sc2ccccc2c1=O
not listed: [10] | [19]
inactive: all other assays above

ClC1=C(Cl)C(Cl)(Cl)C(Cl)=C1Cl
active: [11] 11.9 µM | [12] 16.9 µM | [13] 11.1 µM | [14] 8.81 µM | [18] 21.4 µM
inactive: [1] | [2] | [3] | [4] | [5] | [6] | [7] | [8] | [9] | [11] | [12] | [13] | [14] | [15] | [16] | [17] | [18]

O=C(O)Cc1cc(I)c(Oc2cc(I)c(O)c(I)c2)c(I)c1
inactive: [1] | [2] | [3] | [4] | [5] | [6] | [7] | [8] | [9] | [11] | [14] | [16] | [17]
active: [11] 18.3 µM | [12] 29.1 µM and 17.8 µM | [13] 22.4 µM and 16.7 µM | [14] 89.3 µM | [15] 16.5 µM and 122 µM | [16] 121 µM | [17] 51 µM | [18] 41.1 µM and 32.5 µM
